High-throughput results as filed in PubChem BioAssay.
Rows were chosen to be rich in hits. Some 2.4% of all compounds tested hit in one or more screens of this group.
AmpC nodet inh – Promiscuous and Specific Inhibitors of AmpC Beta-Lactamase (assay without detergent); P00811; 71,000 tested, 1.8% active; AmpC nitrocefin hydrolysis, absorbance 480 nm, no detergent; Potency, µM (series often up to 28.7 µM); AID 585, 2007
Target sequence (P00811 whole entry, looked up): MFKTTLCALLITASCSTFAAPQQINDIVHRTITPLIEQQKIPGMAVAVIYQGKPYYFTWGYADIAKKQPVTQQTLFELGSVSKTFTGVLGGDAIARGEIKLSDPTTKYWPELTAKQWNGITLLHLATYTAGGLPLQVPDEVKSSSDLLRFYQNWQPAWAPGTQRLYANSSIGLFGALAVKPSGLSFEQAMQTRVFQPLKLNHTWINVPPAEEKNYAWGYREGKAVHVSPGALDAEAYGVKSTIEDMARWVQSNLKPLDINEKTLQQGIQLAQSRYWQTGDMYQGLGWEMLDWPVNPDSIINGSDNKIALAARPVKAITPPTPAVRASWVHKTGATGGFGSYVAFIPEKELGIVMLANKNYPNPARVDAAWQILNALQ
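AmpC in 20 mM phosphate buffer pH 7.0 was preincubated 15 min at room temperature with compounds. Nitrocefin (800 uM stock) was then added and hydrolysis followed at 480 nm every 20 s for 4 min.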
Anthrax LT inh – qHTS Assay for Anthrax Lethal Toxin Internalization; Cells, anthrax lethal toxin internalization, FRET ratio (460/530); 70,000 tested, 0.67% active; Potency, µM (top dose mostly 40 µM), hits mostly inhibitors; further: nearly all actives have a fitted effect of over 50% in size
AmpC det inh – Promiscuous and Specific Inhibitors of AmpC Beta-Lactamase (assay with detergent); purified AmpC, nitrocefin hydrolysis with detergent; 71,000 tested, 0.09% active; Potency, µM (series often up to 28.7 µM); P00811; AID 584, 2007; active means well fitted curve in the direction sought with a large enough effect; inconclusive means small, poorly fitted or top-dose-only effect
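E. coli AmpC (5.3 nM) in 20 mM phosphate pH 7.0 with 0.01% Triton X-100, preincubated 15 min RT with compound; nitrocefin (2 uL of 800 uM stock) hydrolysis followed by 480 nm absorbance every 20 s over 4 min.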
Prx2 Sm inh – Schistosoma Mansoni Peroxiredoxins (Prx2). Schistosoma mansoni peroxiredoxin 2 (Prx2). S. mansoni Prx2 activity coupled to TGR/GSH (TGR is thioredoxin glutathione reductase), NADPH fluorescence loss, qHTS. Potency, µM. 65,000 tested, 0.07% active. AID 448, 2006
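qHTS, coupled TGR/Prx2 format; 15 min compound preincubation at RT; reaction started with H2O2 (2.5 mM aliquot); kinetic NADPH fluorescence decrease, ex 365/em 450 nm.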
A number is an active result; . = inactive; ? = inconclusive; / = no result given; ! = not active in a repeat; [ ] = another dose, or the depositor's remark. Unless noted, the call rests on the fitted dose curve.

SMILES	AmpC nodet inh	Anthrax LT inh	AmpC det inh	Prx2 Sm inh
CCN(CC)c1ccc(NC(=O)CSc2nc3ccccc3c(=O)[nH]2)cc1	10µM[single pt active]	.	.	.
CN1CCN(c2nc(-c3ccc4c(c3)OCO4)nc3ccccc23)CC1	.	.	.	.
O=C(NCCCN1CCOCC1)c1c(O)c2ccccc2[nH]c1=O	.	.	.	.
Cc1onc(-c2ccccc2Cl)c1C(=O)N[C@H]1C(=O)N2[C@H]1SC(C)(C)[C@H]2C(=O)O	0.0016µM	.[3.58 µM]	0.002µM	.
O=C(O)C[C@H]1OCC=C2CN3CC[C@]45c6ccccc6N[C@@H]4[C@H]1[C@H]2C[C@H]35	.[5.75 µM]	.[8 µM]	.[5.75 µM]	.
CC[C@@H](CS(=O)(=O)O)[N+](=O)[O-]	.[5.75 µM]	.[8 µM]	.[5.75 µM]	.
Cc1cccc(CNc2ncncc2-c2ccc3c(c2)OCO3)c1	.	.	.	.
COCCNC(=O)c1ccc(CS(=O)(=O)c2ccc(OC)cc2)o1	3.98µM[single pt active]	.	.	.
CC1=NCCc2c1[nH]c1cc(O)ccc21	13µM!	?	.	.
CC[C@H]1[C@@H]2C[C@@H]3[C@@H]4N(C)c5ccccc5[C@@]45C[C@@H]([C@H]2[C@@H]5O)N3[C@@H]1O	.	?	.	.
CC(C)[C@H](Nc1ncnc2nc[nH]c12)C(=O)O	.[5.75 µM]	.[8 µM]	.[5.75 µM]	.
COC(=O)c1ccc(C(NC(=O)OCc2ccccc2)/C(C)=C/[C@@H](C)C(=O)Nc2ccc(OC)cc2)cc1 (some centres not stated)	.	.	.	/
O=c1c2ccccc2sn1-c1cc(S(=O)(=O)N2CCOCC2)ccc1N1CCOCC1	.	0.159µM	.	.
N=c1n(CCO)c2ccccc2n1CCOc1ccc(Cl)cc1Cl	4µM[single pt active]	?	.	.
C[C@@H]1C(=O)N(C)C(=O)c2nc[nH]c21	.	.	.	.
O=C(Cc1coc2cc3c(cc12)CCC3)OCc1cc(=O)n2c(n1)sc1ccccc12	10µM	.	.	.
Nc1ncnc2c1ncn2[C@@H]1O[C@@H](COP(=O)(O)CP(=O)(O)OP(=O)(O)O)[C@H](O)[C@@H]1O	.	.	.	.
O=S(=O)(c1ccccc1)N1CCC2(CCCN(Cc3ccncc3)C2)CC1	.	?	.	.
CC(=O)OC[C@H]1O[C@@H](O/N=C(\C)CCN2CCc3nc(-c4ccccc4)c(-c4ccccc4)cc3C2)[C@H](OC(C)=O)[C@@H](OC(C)=O)[C@H]1OC(C)=O	/	.[8 µM]	/	/
Cc1cc(C(=O)N[C@H](c2ccccc2)[C@@]2(C)C[C@@H]2[C@@H](C)C(=O)Nc2ccc3ccccc3c2)n(C)n1	.	10µM	.	.
CCCCN(CC)CCCNC(=O)c1cc2cc3ccc(OC)cc3nc2o1	.	12.6µM	.	.
CC(C)S	.	.	.	/
CC1=C(C(=O)OCc2ccccc2)C(c2cccnc2)n2ncnc2N1 (configuration not stated)	.	.	.	.
C[C@@H]1C[C@H](C)CN(S(=O)(=O)c2cc(Cl)c(Oc3ccc([N+](=O)[O-])cc3Cl)c(Cl)c2)C1	.[5.75 µM]	?	.[5.75 µM]	.
CCOC(=O)C1CCCN(c2c(NCC3CCCN3CC)c(=O)c2=O)C1 (configuration not stated)	3.98µM[single pt active]	.	.	.
SMILES	AmpC nodet inh	Anthrax LT inh	AmpC det inh	Prx2 Sm inh
COc1ccc(S(=O)(=O)Cc2ccc(C(=O)NC(C)C)o2)cc1	.	.	.	.
C=CCC1C=CC(OC(=O)OCC)C(COC(=O)OCC)O1 (configuration not stated)	/	.[8 µM]	/	/
O=C(Cc1cccs1)Nc1nnc(CCc2ccccc2)s1	.	.	.	.
CC1(C)S[C@@H]2[C@H](NC(=O)C3(N)CCCCC3)C(=O)N2[C@H]1C(=O)O	0.0063µM	.[3.58 µM]	0.013µM	.
Nc1cc(Cl)c([N+](=O)[O-])cc1O	.	.	.	/
Cc1cc(C)cc(N(CC(=O)N2CCN(c3ccccc3)CC2)S(=O)(=O)c2c(C)noc2C)c1	.	?	.	.
